# Assay outcomes (PubChem BioAssay)
# HCV NS3h FP: hepatitis C NS3 helicase inhibition, primary screen; 1.6% of 16,000 active; inhibition, % at 100 µM; AID 687043; NS3h Cy5-dT15 DNA binding, fluorescence polarization;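 active means inhibition above the average over every tested compound plus 3 SD, cut at about 40% in these data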
# Cy5 interf NS3h: Cy5 fluorescence interference, HCV helicase counter-screen; Cy5-dT15 DNA with NS3h; actives lie on both sides; signal over control mean, under 1 quenches; fluorescence interference ratio at 100 µM; 6% of 16,000 active; AID 720488;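 active means compound fluorescence over control fluorescence at most 0.8, a quencher, or at least a set upper limit, an enhancer; inactive means ratio between 0.8 and the set upper limit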
# Hits are given with their value; . = inactive. Most compounds without a hit are left out; they make up all but 7.6% or so of the library.
SMILES,HCV NS3h FP,Cy5 interf NS3h
C[n+]1cn(Cc2ccccc2)c2c(=O)[nH]c(N)nc21,.,.
O=C(Nc1ccc(/C=C/C(=O)c2cccs2)cc1)c1ccc(Br)cc1,.,.
COc1ccc(C(=O)OCCCN2C(=O)c3ccccc3C2=O)cc1,.,0.62
CCC(=O)Nc1sc2c(c1C(=O)Nc1ccc(OC)cc1)CCC2,.,.
CCCc1cc2c(-c3ccccc3)cc(=O)oc2cc1OCC,.,.
COc1ccccc1C=C1C(=O)NC(=S)N(c2ccccc2F)C1=O,.,.
C=CCOC(=O)C1=C(C)NC(C)=C(C(=O)OCC=C)C1c1ccc(OC)c(OC)c1,.,0.8
Cn1c(-c2nc3ccccc3n2C)nc2ccccc21,.,.
O=C(NCCN1CCOCC1)C(=O)NCc1ccc(Cl)cc1,.,1.3
O=C(O)C1C2C=CC(C3CC23)C1C(=O)Nc1ccc(F)cc1 (configuration not stated),.,0.69
CC12c3ccccc3C(C)(c3ccccc31)C1C(=O)N(c3ccc(C(=O)O)cc3)C(=O)C12 (configuration not stated),.,0.72
CCOC(=O)c1ccc(NC(=O)CN(c2ccc(OCC)cc2)S(=O)(=O)c2ccc(SC)cc2)cc1,.,.
COc1cc(C=C2C(=O)NC(=S)NC2=O)ccc1OCc1ccc(Cl)cc1,.,0.68
Cc1ccc(-c2ccc(OCC(=O)N3CCCc4ccccc43)cc2)cc1,.,.
O=C(NC(=S)Nc1ccc(Br)cc1)c1ccco1,.,.
CCCCOc1cccc(C(=O)Nc2cccc(-c3nc4ncccc4o3)c2)c1,.,.
CCN(CC)CCCNC(=O)c1ccc(Cl)cc1,.,0.67
CN1C(=O)C(=Cc2ccc(OCc3cccc(C(=O)O)c3)cc2)C(=O)N(C)C1=O,.,.
O=C(Nc1ccccc1)Nc1nnc(SCc2ccccc2F)s1,.,1.2
Cc1ccc(S(=O)(=O)N(C)Cc2ccccc2)cc1[N+](=O)[O-],.,.
O=P(OCCN1CCOCC1)(c1ccccc1)c1ccccc1,.,.
COc1ccc(C(=O)NCc2ccccc2C)cc1,.,.
CC1CC(Nc2ccccc2)c2ccccc2N1C(=O)COc1ccc(Cl)cc1 (configuration not stated),.,.
Cn1c(-c2ccc(-c3nc4cnccc4n3C)cc2)nc2cnccc21,.,1.2
C#Cc1cccc(NS(=O)(=O)c2ccc(NC(C)=O)cc2)c1,.,.
SMILES,HCV NS3h FP,Cy5 interf NS3h
O=C1NC(=O)N(c2ccccc2F)C(=O)/C1=C/c1ccc(OCc2cccc(C(=O)O)c2)cc1,.,.
CCc1ccc(-c2nc3cc(NC(=O)COc4ccccc4[N+](=O)[O-])ccc3o2)cc1,.,.
O=C1C2=C(C(c3ccccc3)=NCCN2)C(c2ccc(F)cc2)N1c1ccccc1 (configuration not stated),.,.
O=C(NCCc1ccc(Cl)cc1)C(=O)NCc1ccccc1,.,.
O=C(/C=C/c1ccc(S(=O)(=O)Nc2ccccc2)cc1)C1C(=O)c2ccccc2C1=O,.,0.47
CCOc1cc(/C=C2\SC(=S)N(C(C)C)C2=O)ccc1O,.,.
CC(=O)N=C1SC2CS(=O)(=O)CC2N1c1c(Cl)cccc1Cl (configuration not stated),.,1.3
C=CCn1c(SCC(=O)O)nnc1-c1ccc(OC)cc1,.,.
O=C1NC(=S)N(c2ccccc2)C(=O)/C1=C/c1ccc(Br)cc1,.,.
O=[N+]([O-])c1cccc(S(=O)(=O)Nc2ccccc2CO)c1,.,.
O=C1NC(=S)NC(=O)C1=Cc1ccc(O)c(Cl)c1,45,.
CCCc1cc(=O)n2[nH]c(-c3ccc(C)cc3)cc2n1,.,1.2
COc1ccc(C(=O)Nc2ccc(C(C)C)cc2)cc1[N+](=O)[O-],.,.
Cc1nc2cc(Nc3nnc(-c4ccc(Cl)cc4)c4ccccc34)ccc2n1C,.,0.67
CCC(=O)Nc1ccc(NC(=O)c2cccc(Cl)c2Cl)cc1,.,.
Cc1ccc(N2C(=O)NC(=O)/C(=C\c3ccc(-c4ccc([N+](=O)[O-])cc4Cl)o3)C2=O)cc1,.,.
O=c1/c(=C/c2ccccc2OS(=O)(=O)c2ccccc2[N+](=O)[O-])sc2nc3ccccc3n12,.,.
CC(=O)Nc1ccc(NC(=O)c2ccccc2OC(F)F)cc1,.,0.766
CCOc1ccc(NC(=O)c2ccc(S(=O)(=O)N(C)C)cc2)c([N+](=O)[O-])c1,.,0.57
O=C1/C(=C/c2ccc([N+](=O)[O-])cc2)NC(=S)N1c1ccccc1,.,.
COc1ccc(/C(N)=N\OC(=O)c2cccc(C)c2)cc1,.,.
CC(=O)OCCCN1C(=O)c2ccc(S(=O)(=O)c3ccc4c(c3)C(=O)N(CCCOC(C)=O)C4=O)cc2C1=O,.,.
NC(=O)c1nn2c(c1Cl)NC(c1cccs1)CC2C(F)(F)F (configuration not stated),.,0.67
O=C1/C(=C/c2ccc(F)cc2)SC(=S)N1C1CCS(=O)(=O)C1 (configuration not stated),.,.
CCOc1ccc(C(=O)Nc2cccc(OC)c2)cc1OCC,.,.
SMILES,HCV NS3h FP,Cy5 interf NS3h
O=C1C=CC(=NS(=O)(=O)c2ccc(Cl)cc2)C=C1,.,.
Cc1ccc(-c2nnc(Nc3ccc4c(c3)ncn4C)c3ccccc23)cc1,.,.
Cc1cc(OCC(=O)Nc2cccc(-c3nc4ncccc4o3)c2C)cc(C)c1Cl,.,.
CCOc1ccc(NC(=S)NC(=O)/C=C/c2ccc(C)cc2)c([N+](=O)[O-])c1,.,.
Cc1ccc([N+](=O)[O-])cc1-c1ccc(/C=C2\C(=O)NC(=O)N(c3ccc(Cl)cc3)C2=O)o1,.,1.3
O=c1c2c(nc3cc(-c4cccc(Cl)c4)[nH]n13)CCS2,.,0.72
CSc1nnc(-c2ccc(C)cc2)o1,.,0.69
CCOc1ccc(N2C(=O)C3ON(c4ccccc4)C(c4ccc([N+](=O)[O-])cc4)C3C2=O)cc1 (configuration not stated),.,.
CCOC(=O)c1c(-c2ccc(C)cc2)csc1NC(=O)c1ccccc1F,.,.
CCOc1ccc(S(=O)(=O)N(CC(=O)Nc2ccc(C)cc2)c2ccc(C)cc2)cc1,.,.
C=C(C)Cn1c(COc2ccc(Cl)cc2Cl)n[nH]c1=S,.,.
CSc1ccc(S(=O)(=O)N(CC(=O)Nc2ccc(C(C)=O)cc2)c2ccc(C)cc2)cc1,.,0.73
C/C(=N/N=C\c1cccc([N+](=O)[O-])c1)C1C(=O)c2ccccc2C1=O,.,0.62
COc1cc(C(=O)NC(NC(=S)Nc2ccc(Cl)c(Cl)c2)C(Cl)(Cl)Cl)cc(OC)c1OC (configuration not stated),.,.
O=C1NC(=S)N(c2ccc(Br)cc2)C(=O)/C1=C/c1cccs1,.,.
CCOC(=O)CCc1c(C)nc2cc(-c3cccc(F)c3)[nH]n2c1=O,.,.
S=C(c1cccc(OCc2ccccc2)c1)N1CCOCC1,.,0.64
CCOc1ccc(-c2cc(C)n3nc(C(N)=O)cc3n2)cc1,.,0.63
COC(=O)c1ccc(-n2c(C)cc(/C=C3\C(=O)NC(=O)N(c4ccc(OC)cc4)C3=O)c2C)cc1,.,.
Cc1cccc(Cl)c1NC(=O)C1CC(=O)N(c2ccc(Br)cc2)C1 (configuration not stated),.,.
COc1ccc(/C(C)=N\N=C2/NC(=O)C(CC(=O)Nc3cc(Cl)ccc3Cl)S2)cc1 (configuration not stated),.,1.2
O=C(Cc1ccccc1)NC(c1ccco1)c1c(O)ccc2ccccc12 (configuration not stated),.,0.59
O=C(COc1ccc(Cl)cc1)Nc1cc([N+](=O)[O-])ccc1F,.,.
